For 17 compounds, composite z-score and z-score results are on record in PubChem BioAssay.

For test [1], the system named is Human papillomavirus type 1a protein E7 (residues 44-93). As to the kind of experiment: HPV1a E7 fragment binders on microarrays, primary screen, biochemical, small-molecule microarray, residues 44-93, 635 nm fluorescence (AID 1108).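 Note: E7 fragment applied at 1 µg/mL in TBST for 1 h at 4 C; score combines spot fluorescence with its signal to noise ratio.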 As to conditions: small-molecule microarray binding, fluorescence 635 nm; higher = more signal.
Test [2] can be described thus: modulators of HCV replicon luciferase signal, primary screen, HCV replication inhibitor project, Huh7 cells, luciferase reporter (AID 1109).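 Note: huh7 hepatoma cells harbouring a luciferase neomycin HCV replicon reporter; luciferase luminescence as measure of HCV replicon replication; test concentration not given here.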 As to conditions: 48 h, higher = more signal. On the technique in general: In antiviral work, replicon cells carry a viral genome segment that copies itself.
Test [3] addresses Left-right determination factor 2 (Homo sapiens) (UniProt O00292). As to the kind of experiment: LEFTY2 binders on small-molecule microarrays, primary screen, biochemical, small-molecule microarray, 635 nm fluorescence scan (AID 1110). The note with it: LEFTY2 binding, higher = more signal.
The target in test [4] is Calmodulin-1 (Homo sapiens) (UniProt P0DP23). As to the kind of experiment: CALM1 binders on microarrays, EGTA buffer, profiling panel, biochemical, small-molecule microarray, Cy5-labelled CALM1 (AID 1111).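 Note: labelled calmodulin applied in Tris saline Tween buffer holding calcium plus EGTA and DTT.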 As to conditions: Cy5-CALM1 binding fluorescence, higher = more signal.
Test [5] shares this target. Put plainly: calcium-bound CALM1 binders on microarrays, profiling panel, artefact control for SMM control-protein annotation, biochemical, small-molecule microarray, Cy5-labelled CALM1, plus calcium (AID 1112).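 Note: score merges spot fluorescence with signal to noise from triplicate slides.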 The note with it: Cy5-CALM1 binding fluorescence, higher = more signal.
The nature of test [6]: small-molecule microarray binders of probe aWnt5a, primary screen, biochemical, biotinylated probe, 635/667 nm fluorescence (AID 1113).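 Note: score merges 667 nm fluorescence intensity with signal-to-noise per printed feature.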 The note with it: higher = more signal.
A short description of test [7]: small-molecule microarray binders of probe aShh, primary screen, biochemical, biotinylated probe, 635/667 nm fluorescence (AID 1114).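 Note: probe is biotin-labelled aShh protein from a stem cell growth factor screen; measures binding of labelled protein to compounds printed on the slide; score merges feature fluorescence at 667 nm with signal-to-noise.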 As to conditions: higher = more signal.
Test [8] can be described thus: small-molecule microarray binders of probe aNog, primary screen, biochemical, biotinylated probe, 635/667 nm fluorescence (AID 1115).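 Note: probe is biotinylated aNog protein used at 0.15 µg/mL for 1 h at 4 C; z-score combines 667 nm fluorescence of each spot with its signal to noise.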 The note with it: higher = more signal.
The target in test [9] is Torsin-1A-interacting protein 1 (Homo sapiens) (UniProt Q5JTV8). As to the kind of experiment: LAP1 binders from COS7 cell lysate, primary screen, small-molecule microarray, 635/667 nm fluorescence (AID 1116). As to conditions: COS7-hLAP1 lysate binding, 635 nm fluorescence, higher = more signal.
In test [10] the target is Alpha-bungarotoxin (Bungarus multicinctus) (UniProt P60615). Put plainly: alpha-bungarotoxin binders on microarray, profiling panel, artefact control for SMM control protein annotation, biochemical, small-molecule microarray, Alexa647 label, 635/667 nm fluorescence (AID 1117). The note with it: alpha-BTX-A647 binding fluorescence, higher = more signal.
Chain of Alpha-bungarotoxin (Bungarus multicinctus) (P60615 whole entry, looked up): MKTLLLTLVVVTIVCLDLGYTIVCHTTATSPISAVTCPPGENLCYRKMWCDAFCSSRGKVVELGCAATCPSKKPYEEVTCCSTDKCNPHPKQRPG

Chain of Left-right determination factor 2 (Homo sapiens) (O00292 whole entry, looked up): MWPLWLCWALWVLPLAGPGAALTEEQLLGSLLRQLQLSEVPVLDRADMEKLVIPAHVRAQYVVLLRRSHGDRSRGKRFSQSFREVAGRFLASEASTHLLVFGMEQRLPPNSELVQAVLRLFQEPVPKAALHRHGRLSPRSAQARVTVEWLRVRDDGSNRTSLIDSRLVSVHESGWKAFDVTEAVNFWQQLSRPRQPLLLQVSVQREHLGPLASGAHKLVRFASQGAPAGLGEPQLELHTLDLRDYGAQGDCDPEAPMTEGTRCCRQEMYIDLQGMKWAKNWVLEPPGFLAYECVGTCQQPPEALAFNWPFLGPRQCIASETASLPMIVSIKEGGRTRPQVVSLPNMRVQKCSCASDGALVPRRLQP
Chain of Torsin-1A-interacting protein 1 (Homo sapiens) (Q5JTV8 whole entry, looked up): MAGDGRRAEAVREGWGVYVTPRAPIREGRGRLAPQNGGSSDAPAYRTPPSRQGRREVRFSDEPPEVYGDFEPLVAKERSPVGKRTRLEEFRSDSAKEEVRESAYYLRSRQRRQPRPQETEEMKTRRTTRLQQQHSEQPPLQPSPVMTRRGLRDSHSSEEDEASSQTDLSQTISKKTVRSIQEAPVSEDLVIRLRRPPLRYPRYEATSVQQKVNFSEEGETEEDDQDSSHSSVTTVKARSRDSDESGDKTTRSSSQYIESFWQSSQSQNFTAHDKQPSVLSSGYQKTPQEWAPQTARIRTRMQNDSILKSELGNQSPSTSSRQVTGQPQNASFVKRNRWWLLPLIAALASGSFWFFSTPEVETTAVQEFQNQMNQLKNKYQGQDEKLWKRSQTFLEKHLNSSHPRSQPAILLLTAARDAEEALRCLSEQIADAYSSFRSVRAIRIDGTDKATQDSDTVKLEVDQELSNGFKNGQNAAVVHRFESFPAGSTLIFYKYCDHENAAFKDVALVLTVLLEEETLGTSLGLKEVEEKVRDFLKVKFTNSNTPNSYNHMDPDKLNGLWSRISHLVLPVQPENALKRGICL

Turning to `NC(=O)NCC#Cc1ccc2c(c1)[C@]1(C(=O)N2)[C@H](C(=O)Nc2nc3ccccc3s2)[C@H]2C(=O)O[C@H](c3ccccc3)[C@H](c3ccccc3)N2[C@@H]1c1ccc(O)cc1`, the composite z-score in [1] is 0.944; in test [3], 0.215; in test [4], 1.29; in [5], 0.414; in test [6], -0.0445; in test [7] it was -0.0243. The figures for the composite z-score in test [8], in test [9] and in [10] were 0.23, 0.187 and 1.64, respectively. The z-score in test [2] was -0.797.

For `CC(C)(C)OC(=O)CC[C@]1(C(=O)NCCN2CCOCC2)N=C(c2ccc(OCCCO)cc2)O[C@H]1c1ccccc1N=[N+]=[N-]`, the composite z-score in test [1] was determined as 0.775; in test [3], 0.245; in test [4], 1.3; in test [5] it was 0.374; in [6], 0.0229; in test [7], 0.0214. In addition, the composite z-score in test [8] worked out at 1.73; in test [9] it was 1.7; in [10], 1.04. The compound further had a z-score in [2] of 1.08.

For the compound `CN1C(=O)C2C(C1=O)C1C=C(c3ccc(CO)cc3)C2C(c2cccs2)N1Cc1cccc(OC(F)(F)F)c1` (stereo not given), the composite z-score in test [1] was 1.4; in test [3], 0.526; in [4], 1.1; in test [5], 0.334; in test [6], 0.0077; in test [7], -0.0749. The composite z-score in test [8] was -0.251; in [9], 0.291; in test [10], 1.43. Further, the z-score in [2] is -1.3.

In the case of `C=C(CCCC)C(=O)CC[C@@H](OC(=O)c1cccnc1)c1ccccc1OCCO`, the composite z-score in test [1] is -0.266; in [3] it was -0.0055; in test [4] it was -1.11; in test [5] it was -1.07; in test [6], -0.091; in test [7] it was -0.138. Besides, the composite z-score is -0.117 in test [8], 0.684 in test [9] and 0.583 in test [10]. This compound returned a z-score in test [2] of -3.05.

Consider `C[C@H]1C2=C3C(CC[C@H]4C(OCc5ccc(F)cc5C(F)(F)F)OC[C@](C)([C@@H]34)N(C(=O)OC(C)(C)C)C2)C2COC(=O)OCC21` (stereo not given in full), for which the composite z-score was 1.35 in test [1]; -0.431 in test [3]; 2.39 in [4]; 1.06 in test [5]; 0.0232 in [6]; 0.26 in test [7]. The results for the composite z-score in test [8], in test [9] and in test [10] were -0.701, 0.908 and 0.771, respectively. Besides, the z-score in test [2] was -1.84.

On to `O=C1C[C@@](C(=O)NCC(F)(F)F)(c2ccc([N+](=O)[O-])cc2)[C@@H](c2ccc(CO)cc2)N1C1CCCCC1`, for which the composite z-score in test [1] is 1.04; in test [3] it was 0.301; in test [4] it was 0.769; in test [5], -0.088; in test [6], -0.006; in test [7] it was 0.0898. Also, the composite z-score in [8] came out at 0.0807; in test [9], 1.9; in test [10], 1.8. The same compound had a z-score in test [2] of -1.4.

Turning to `CC(C)CNC(=O)[C@@]1(c2ccc([N+](=O)[O-])cc2)CC(=O)N(C2CCCCC2)[C@@H]1c1ccc(CO)cc1I`, the composite z-score in [1] was 1.11; in test [3], -0.609; in [4], 0.779; in test [5], 0.379; in [6], -0.0417; in [7], -0.16. For the same compound, the composite z-score in test [8] was -0.279; in test [9], 0.341; in [10], 0.817. In addition, in test [2], the z-score was -2.3.

As for `COCCCNC(=O)[C@@]1(Sc2ccc(C)cc2)CC(=O)N(C2Cc3ccccc3C2)[C@@H]1c1ccc(CO)cc1I`, the composite z-score was -0.499 in test [1]; -1.31 in test [3]; -0.176 in [4]; 0.0685 in test [5]; -0.154 in [6]; -0.536 in [7]. Besides, the figures for the composite z-score in test [8], in test [9] and in [10] were -0.0621, -0.354 and -0.0078, respectively. This compound also gave a z-score in [2] of -1.05.

`CCOc1cc(C(O)C2C=CC3C(=O)N(C4CCCCC4)C(=O)C3N2Nc2ccc(OC)cc2)ccc1O` (stereo not given): the composite z-score is 1.41 in [1]; 0.208 in test [3]; 1.13 in test [4]; 0.505 in [5]; 0.0182 in test [6]; 0.06 in [7]. Besides, the composite z-score in [8] is 0.796; in test [9], 0.327; in test [10], 1.64. Besides, the z-score in test [2] was -0.352.

Take `CC(C)CN1C(=O)[C@@]2(c3ccc([N+](=O)[O-])cc3)CC(=O)N(CC34CC5CC(CC(C5)C3)C4)[C@@H]2c2ccc(CO)cc21`: the composite z-score in test [1] was -0.746; in test [3], -1.36; in test [4] it was 0.657; in test [5], 0.0047; in test [6], -0.152; in test [7] it was 0.151. The composite z-score in test [8] is 0.884; in test [9], -1.09; in [10], 0.578. The z-score in [2] was -1.07.

As to `CCOC(=O)[C@@H]1[C@@H]2C(=O)N(CC)C(=O)[C@@H]2C[C@@H]1Sc1ccccc1`, the composite z-score in test [1] turned out to be 1.35; in test [3] it was 0.0952; in test [4], 0.414; in test [5], 0.163; in test [6], 0.0357; in [7], 0.131. The values for the composite z-score in test [8], in test [9] and in [10] were 0.266, 0.706 and 1.27, respectively. For the same compound, in test [2], the z-score was -1.33.

In the case of `C=C(CCCC)C(=O)CC[C@@H](OC(=O)c1ccccc1-c1ccccc1C(=O)O)c1cccc(OCCO)c1`, the composite z-score is 0.834 in [1]; 0.373 in [3]; -0.826 in [4]; -0.973 in test [5]; -0.148 in test [6]; -0.0709 in test [7]. Further, the composite z-score in test [8] was 0.468; in test [9], 2.19; in test [10] it was -0.14. The z-score in [2] was -4.38.

With `C=CCOC(=O)[C@H]1[C@@H]2C(=O)O[C@@H](c3ccccc3)[C@@H](c3ccccc3)N2[C@@H](c2ccc(OCCOC(=O)[C@H]3C[C@H]4C(=O)N[C@@H](Cc5ccccc5)C(=O)N4[C@H]3c3cccc(OCCO)c3)cc2)[C@]12C(=O)Nc1ccc(I)cc12`, the composite z-score is 1.38 in test [1]; 0.692 in test [3]; 0.384 in test [4]; 0.334 in test [5]; 0.0004 in test [6]; -0.144 in test [7]. Also, the results for the composite z-score in test [8], in [9] and in test [10] were -0.175, 1.25 and 1.35, respectively. The compound also yielded a z-score in test [2] of -1.68.

On to `C=CCC(OC(C)=O)[C@@H]1[C@@H](N(Cc2cc3ccccc3o2)C(=O)c2ccc(C)cc2)c2cc(OCCCO)ccc2N1C(=O)Cc1ccc2ccccc2c1` (stereo not given in full), for which the composite z-score in [1] was -0.494; in test [3], 0.081; in test [4], -0.0956; in [5], -0.147; in [6], 0.103; in [7] it was -0.13. Besides, the figures for the composite z-score in test [8], in test [9] and in test [10] were -0.322, 0.102 and -0.319, respectively. The compound also registered a z-score in [2] of -0.185.

Consider `COc1cc2c(cc1O)C(C)N(Cc1cc3c(cc1Br)OCO3)CC2` (stereo not given), for which the composite z-score in test [1] is -1.15; in test [3] it was -0.407; in [4] it was 0.0966; in test [5], 0.201; in [6], -0.0944; in test [7], -0.338. Moreover, the composite z-score is -0.252 in test [8], 0.208 in test [9] and -0.0712 in [10]. The same compound displayed a z-score in test [2] of -0.0195.

Consider `C=C(/C(=C/C[C@@H](OC(=O)c1ccncc1)c1ccc(OCCO)cc1)c1cc(C(=O)OC)ccc1OC)C(C)C`, for which the composite z-score in test [1] was 1.38; in test [3], -0.0398; in test [4], 0.356; in [5] it was -0.252; in test [6] it was -0.0721; in test [7] it was -0.138. In addition, the composite z-score is -0.45 in test [8], 0.637 in [9] and 0.249 in [10]. In test [2], this compound had a z-score of -1.88.

`CCOC(=O)C[C@H]1[C@H](OC(=O)c2ccc(C(=O)c3ccccc3)cc2)[C@@H](NC(=O)c2ccc3ccccc3c2)c2cc(OCCCO)ccc2N1C(=O)c1ccccc1`: the composite z-score in test [1] is 0.974; in [3] it was 0.317; in test [4], 0.988; in [5], 0.602; in test [6], -0.0346; in test [7] it was 0.0684. Moreover, the composite z-score in test [8] came to 0.612; in [9], 0.602; in test [10] it was 1.04. The same compound displayed a z-score in [2] of -0.617.
